PME-1 primary – blocks human protein phosphatase methylesterase 1 | inhibition, % at 5.9 µM | recombinant PME-1, FP-Rh probe fluorescence polarization | Q9Y570 | hit rate 0.53% among 320,000;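 active means inhibition above the campaign mean of all compounds plus 3 SD, cut at about 26% in these data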;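 further: competitive labeling of PME-1 active site by serine hydrolase directed probe; 0% = PME-1 with DMSO and 100% = wells lacking PME-1 enzyme; inhibitors block probe labeling so polarization falls and inhibition rises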
Fam108B counter – Fam108B inhibition, counter-screen for RBBP9 inhibitors; recombinant Fam108B, FP-Rh probe fluorescence polarization; inhibition, % at 9.51 µM; hit rate 0.33% among 300,000;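 active means inhibition above the screen mean inhibition plus 3 SD, computed separately per campaign, cut at about 18% in these data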;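 further: inhibitors lower polarization as less probe binds the enzyme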
GSTO1 counter – GSTO1 inhibition, counter-screen for RBBP9 inhibitors; recombinant GSTO1, activity-based probe fluorescence polarization; inhibition, % at 5.96 µM; hit rate 1.1% among 300,000; AID 1974;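 active means inhibition above the campaign mean inhibition plus 3 SD, cut at about 35% in these data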;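 further: 0% = GSTO1-1 with DMSO and 100% = wells lacking GSTO1-1 enzyme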
Target sequence (P78417 whole entry, looked up): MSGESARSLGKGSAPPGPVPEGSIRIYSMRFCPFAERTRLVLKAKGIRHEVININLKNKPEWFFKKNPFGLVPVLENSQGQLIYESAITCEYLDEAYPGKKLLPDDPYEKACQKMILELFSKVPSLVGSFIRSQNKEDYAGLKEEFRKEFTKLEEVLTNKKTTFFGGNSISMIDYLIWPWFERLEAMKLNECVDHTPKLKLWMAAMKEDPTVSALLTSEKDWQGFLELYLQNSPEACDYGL
LYPLA1 inh – counter-screen for PME1 inhibitors: inhibitors of human LYPLA1. recombinant LYPLA1, FP-Rh probe fluorescence polarization. inhibition, % at 5.9 µM. hit rate 0.16% among 320,000. AID 2174;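 active means inhibition above the mean of all tested compounds plus 3 SD, set per campaign, cut at about 14% in these data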;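 further: inhibitors block serine hydrolase probe labeling of LYPLA1 so polarization falls; 0% = enzyme with DMSO and 100% = wells lacking LYPLA1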
Target sequence (O75608 whole entry, looked up): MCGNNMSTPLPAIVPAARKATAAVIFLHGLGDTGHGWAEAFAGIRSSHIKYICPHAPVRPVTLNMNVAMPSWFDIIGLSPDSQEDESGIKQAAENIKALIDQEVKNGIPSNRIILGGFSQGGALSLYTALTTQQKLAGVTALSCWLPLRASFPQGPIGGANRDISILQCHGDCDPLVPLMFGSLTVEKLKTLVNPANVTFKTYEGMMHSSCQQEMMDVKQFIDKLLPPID
LYPLA2 inh – LYPLA2 (human) inhibition in PME1 counter-screen. inhibition, % at 5.9 µM. O95372. hit rate 0.38% among 320,000. AID 2177. recombinant LYPLA2, FP-Rh probe fluorescence polarization;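 active means inhibition above the screen-wide mean plus 3 SD, limit set per campaign, cut at about 26% in these data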;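 further: 0% = LYPLA2 with DMSO and 100% = wells lacking LYPLA2 enzyme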
PAD4 FP inh – blocks human protein arginine deiminase 4. Q9UM07. recombinant PAD4, RCA probe fluorescence polarization. inhibition, % at 6.36 µM. hit rate 0.41% among 330,000. AID 485272;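 active means percent inhibition above a cutoff equal to the mean of all tested compounds plus 3 SD, cut at about 15% in these data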;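 further: 0% = PAD4 with RCA probe and DMSO and 100% = probe without PAD4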
PAD4 FP conf – PAD4 (human) inhibition, confirmed; shares compounds with PAD4 FP inh; inhibition, % at 6.36 µM; hit rate 28% among 1,200; AID 488796; recombinant PAD4, RCA probe fluorescence polarization;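 active means mean inhibition across replicates above the hit cutoff set by the earlier primary screen, cut at about 15% in these data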;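 further: inhibitors block active-site labeling by the probe so polarization falls; 0% = PAD4 with probe and DMSO and 100% = probe without PAD4 enzyme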
Active calls of the source: *; / = no result shown. Most compounds without a hit are left out; they make up all but 1.8% or so of the library.

SMILES	PME-1 primary	Fam108B counter	GSTO1 counter	LYPLA1 inh	LYPLA2 inh	PAD4 FP inh	PAD4 FP conf
COc1ccc(-c2nc(CS(=O)CC(=O)NCc3ccc(F)cc3)c(C)o2)cc1 (centres undefined)	-4	-2	10	-1	2	0	/
O=C(c1ccc(-c2ccc([N+](=O)[O-])cc2)o1)N1CCN(S(=O)(=O)c2cccs2)CC1	7	/	/	2	5	-2	/
Cc1cccc(OCCCC(=O)NNC(=O)c2cccc(N(C)C)c2)c1	/	/	/	/	/	-3	/
CC(=O)N(c1ccc2oc(=O)sc2c1)S(=O)(=O)c1cccc2cccnc12	4	2	33	0	5	33*	22*
O=C1[C@H]2[C@@H](c3ccc(F)cc3)N3C(=O)N(c4ccccc4)C(=O)[C@@]3(Cc3ccc(Cl)cc3)[C@H]2C(=O)N1C1CCCCC1	-12	-10	3	-6	-9	22*	2
CC(=O)c1ccc(Sc2nnnn2-c2ccccc2)c([N+](=O)[O-])c1	2	2	13	-3	6	17*	14
O=C1CC(c2ccc(F)cc2)c2cc3c(cc2N1)CCC3 (centres undefined)	1	6	4	1	14	16*	0
CCOC(=O)c1c(C)sc2c1N(C(=O)CCl)c1cc(Cl)ccc1S2	1	0	-6	-1	9	19*	43*
Cc1c(C(=O)Nc2c(F)cc(F)cc2Br)sc2ncn(CC(=O)N3CCCC3)c(=O)c12	1	-8	0	-1	3	-10	/
Cc1cc(C)c(C#N)c(Sc2ccccc2N)n1	2	-1	1	6	6	21*	52*
CCOc1ccc(N)c(SSc2cc(OCC)ccc2N)c1	-9	-3	23	1	-8	26*	31*
COc1ccc(N2CCN(C(=O)CCS(=O)(=O)c3ccc4c(c3)NC(=O)CO4)CC2)cc1	5	-1	10	-2	5	1	/
O=C(N/C(=C\c1ccc([N+](=O)[O-])cc1)C(=O)N1CCCCC1)c1ccc(Br)o1	0	-5	5	-3	-7	3	/
Cc1ccc(C)c(N2C(=N)S/C(=C\c3ccc(-c4ccccc4C(=O)O)o3)C2=O)c1	6	5	-43	5	6	-14	/
Cc1cc(C)c2c(c1)-c1c(ssc1=S)C(C)(C)N2C(=O)CN1C(=O)c2ccccc2C1=O	4	0	-8	-1	6	24*	38*
CCc1nnc(N/N=C/c2ccc(O)c(OC)c2)n1N	-2	4	20	4	8	38*	2
Cc1ccc(S(=O)(=O)Nc2ccc3oc(=O)sc3c2)c(C)c1	-1	9	14	-1	1	22*	7
O=[N+]([O-])c1cnc(N2CCCCC2)c([N+](=O)[O-])c1	7	9	9	7	7	41*	-3
O=[N+]([O-])c1cccc(N/N=C/c2cc([N+](=O)[O-])ccc2O)c1	5	1	14	2	-5	1	/
O=C(NC(=S)Nc1cccc(S(=O)(=O)NC2=NCCC2)c1)c1cc(-c2ccco2)nc2ccccc12	5	0	7	-3	6	-5	/
CCc1cccc(CC)c1NC(=S)Nc1ccccc1	0	5	1	-2	-4	-3	/
CCc1nnc(N/N=C\c2ccc(OC(C)=O)c(OC)c2)n1N	1	2	21	0	4	25*	0
CCN(Cc1ccc2c(c1)OCCO2)C(=O)CSc1nc(C)nc2sc(C)c(C)c12	2	/	/	-6	1	79*	-4
CCCCCCCCN1[C@@H](CC(=O)O)c2cc(C(F)(F)F)ccc2S1(=O)=O	7	2	2	3	2	1	/
O=C(Nc1ccc2nsnc2c1)N1CCCCC1	0	4	25	0	6	-2	/
SMILES	PME-1 primary	Fam108B counter	GSTO1 counter	LYPLA1 inh	LYPLA2 inh	PAD4 FP inh	PAD4 FP conf
COc1ccc(NC(=O)CCCNC(=O)Cn2cnc3sc4c(c3c2=O)CCCC4)c(OC)c1	-3	1	-3	-2	-2	35*	4
Cn1nnnc1Sc1ncnc2scc(-c3ccc([N+](=O)[O-])cc3)c12	3	/	/	4	15	17*	10
CCC(C)C(=O)Nc1cc(C(=O)OC)ccc1C(=O)OC (centres undefined)	1	2	4	3	5	-1	/
CCC1(C)N=c2c(c(=O)n(C)c(=O)n2C)=NO1 (centres undefined)	-1	-1	1	-1	-6	-5	/
CCOC(=O)c1ccccc1Nc1cn(C(C)=O)c2ccccc12	7	3	-4	-3	4	-6	/
O=C(N/N=C/c1cn(-c2cccs2)nc1-c1ccccc1)c1ccccc1Br	-54	-31	-15	-29	-59	-7	/
C=Cc1ccc(Cn2nc(-c3ccc(C)cc3)ccc2=O)cc1	-7	3	0	-4	1	-1	/
O=c1[nH]nc(-c2ccc(OCc3ccc(Cl)cc3Cl)cc2)o1	-3	-1	11	2	-4	89*	-2
COc1cc(Br)c(CCNC(=O)c2ccco2)cc1OC	-7	-2	1	-4	-4	3	/
COc1ccc(-c2c/c(=N\c3nc(-c4ccccc4)c(C)s3)c3ccccc3o2)cc1O	31*	15	-14	-14	-7	33*	17*
COCCn1c(N)c(N(Cc2ccccc2)C(=O)C2CCCC2)c(=O)[nH]c1=O	-9	-6	-9	2	1	-4	/
Cc1ccccc1S(=O)(=O)N1[C@@H](c2ccc(Cl)cc2)C(C(=O)O)=CC[C@H]1c1ccc(Cl)cc1	/	/	/	/	/	-7	/
CCS(=O)(=O)N1CCC(C(=O)Oc2ccccc2Br)CC1	5	1	6	2	1	-3	/
CCOC(=O)NC(=O)/C(C#N)=N\Nc1cccc(Cl)c1	-1	2	-2	3	-1	4	/
O=C1O/C(=C/c2ccccc2)c2ccccc21	-7	1	4	-2	5	-5	/
O=C(O)C1CCCCC1C(=O)NCc1ccc2c(c1)OCO2 (centres undefined)	0	0	7	-2	-4	-1	/
CCc1nnc(N/N=C/c2ccc(N3CCC(C)CC3)c([N+](=O)[O-])c2)n1N	5	0	18	-3	5	29*	4
Cc1c([N+](=O)[O-])cnc(Sc2ccccc2)c1[N+](=O)[O-]	-5	7	13	-5	0	26*	14
Cc1noc(C)c1S(=O)(=O)Nc1ccc2c(c1)C(=O)N([C@H](C)CO)C[C@H](C)[C@@H](CN(C)C(=O)NC1CCCCC1)O2	/	/	/	/	/	2	/
Nc1ccc(S(=O)(=O)c2cccc(N)c2)cc1	-3	-1	7	-3	-1	0	/

Screening results deposited in PubChem by The Scripps Research Institute Molecular Screening Center.
